# Screening data: PubChem BioAssay, National Center for Advancing Translational Sciences (NCATS)
# DRD3 agonist – activates the human D3 dopamine receptor | P35462 | D3R DiscoveRx beta-arrestin cells, luminescence, 90 min | max activation, % | 410,000 tested, 0.58% active; in the data active = max activation above about 30%; note: 0% is about no effect
# Target sequence (P35462 whole entry, looked up): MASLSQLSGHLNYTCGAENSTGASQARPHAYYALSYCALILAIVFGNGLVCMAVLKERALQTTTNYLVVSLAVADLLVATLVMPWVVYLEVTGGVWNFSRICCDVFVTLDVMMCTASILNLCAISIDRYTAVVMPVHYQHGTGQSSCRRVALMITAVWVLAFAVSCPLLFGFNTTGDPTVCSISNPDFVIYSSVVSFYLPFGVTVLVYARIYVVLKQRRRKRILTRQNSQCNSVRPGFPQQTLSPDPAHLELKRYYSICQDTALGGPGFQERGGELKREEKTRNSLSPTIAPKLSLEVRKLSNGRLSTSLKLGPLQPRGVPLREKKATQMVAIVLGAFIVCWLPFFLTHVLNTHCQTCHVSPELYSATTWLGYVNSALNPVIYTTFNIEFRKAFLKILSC
#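 Agonist-mode cell screen: cells plated at 1500/well and incubated overnight at 37 °C, then exposed to library compounds for 90 min at 37 °C. Detection reagent was added for 30–60 min at room temperature, and luminescence was read.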
# D1 antag – blocks dopamine activation of the human D1 receptor | P21728 | HEK293 TREx D1 cells, calcium flux, dopamine EC80; active compounds read low | activity change, negative = inhibition, % at 10 µM | 360,000 tested, 3.2% active | AID 504652; in the data active = activity change below about -30%; note: % is set by controls: 0 for no effect and ±100 for the full control effect
#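 Cells carrying a force-coupled, tetracycline-inducible human D1 receptor report calcium flux. Each well gets a 10 s baseline, compound with 180 s monitoring, then an EC80 dopamine stimulus with a second 180 s kinetic read.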
# D1 ag – human D1 receptor agonism | 360,000 tested, 1% active | P21728 | AID 504660 | HEK293 T-REx D1 cells, calcium flux, agonist mode | activation, % at 2 µM; in the data active = activation above about 30%; note: 0% is about no effect
#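 Tetracycline-induced HEK293 TREx D1 cells, force-coupled to calcium signalling, were dye-loaded with a no-wash calcium kit. Compound was pin-added after a 10 s baseline. Fluorescence was read kinetically at 1 cycle/s for 180 s, with calcium rises flagged as agonism.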
# DRD3 antagonist – blocks the human D3 dopamine receptor. AID 652054. 360,000 tested, 2.5% active. max response, negative = inhibition, %. P35462. D3R cells, DiscoveRx beta-arrestin luminescence, antagonist mode; active compounds read low; in the data active = max response below about -50%; inconclusive = no clear call, values can overlap the other calls; note: % is set by controls: 0 for no effect and ±100 for the full control effect
#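 Cells plated overnight at 1500 cells/well, then exposed to library compounds with dopamine controls for 90 minutes at 37 degrees C. DiscoveRx reagent added for 30–60 minutes at room temperature; luminescence read, quantitative HTS format.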
# D1 potentiator – potentiators of human D1 dopamine receptor. P21728. AID 504651. 360,000 tested, 0.036% active. potentiation, % at 10 µM. HEK293 TREx D1 cells, calcium flux, dopamine EC20 potentiation; in the data active = potentiation above about 30%; note: 0% is about no effect
# * hit, by the source's call; ? = inconclusive; / = no result given; ! = a repeat was not active. Rows were chosen to be rich in hits. Some 6.1% of all compounds tested hit in one or more screens of this group.
SMILES,DRD3 agonist,D1 antag,D1 ag,DRD3 antagonist,D1 potentiator
O=C(c1ccco1)n1nc(-c2ccccc2)nc1SCc1ccccc1,-9,-3,1,-10,5
COCCCNC(=O)C1CCN(Cc2cc3ccccc3n2Cc2cccc(Cl)c2)CC1,-8,-20,3,/,-3
O=C(Nc1ccc(Br)cc1)/C(=C/c1cccc([N+](=O)[O-])c1)NC(=O)C1CCCCC1,-9,-4,1,-63*,-1
Cn1c(=O)c([N+](=O)[O-])c(N2CCN(Cc3ccc4c(c3)OCO4)CC2)c2ccccc21,-17,-10,3,12,-2
Cc1ccc(NC(=O)[C@H](NC(=O)[C@@H]2Cc3ccccc3CN2)c2ccccc2)cc1C,-21,6,3,-101*,0
CCN(C(=O)c1ccccc1)c1ccc([N+](=O)[O-])cc1,-5,-4,1,-20,1
O=C1c2cccc3cccc(c23)C(c2nc3ccccc3[nH]2)N1C1CC1 (centres undefined),1,/,/,0,/
COc1ccc(NC(=O)[C@H]2O[C@@H]3OC(C)(C)O[C@@H]3[C@H]3OC(C)(C)O[C@H]32)c(OC)c1,4,4,-4,/,0
c1coc(CNC2CCCCC2)c1,-1,-3,1,-26,-5
CCCN(CCC)CCCNC(=S)Nc1ccc2nc3n(c(=O)c2c1)CCCCC3,-7,-30*,0,-8,-10
CCN1CCN(CCCNC(=O)c2cc3c(s2)-c2ccccc2OC3)CC1,-19,41,0,?,-13
CCC(C)Sc1cccc(-c2nc3ccccn3c2NCc2ccccc2)c1 (centres undefined),33*,/,/,97,/
O=C(CN1CCN(Cc2cccc3ccccc23)CC1)NCCc1ccccc1,-1,-10,13,9,-7
CCCCCCCCCCOC(=O)Cn1c(COc2ccc(OC)cc2)[n+](C)c2ccccc21,4,-18,139*,?,-4
CSc1nn2c(C(F)(F)F)cc(C(F)(F)F)nc2c1C(=O)O,8,0,-1,11,6
Cc1ccc(OCCCCn2cnc3ccccc32)c(C)c1,2,-23,14,-57*,-5
CN1CCN(S(=O)(=O)c2ccc(N(C)Cc3cccs3)nc2)CC1,-3,-38*,6,-29,-10
O=C(CC(c1ccccc1)c1ccccc1)Nc1nn[nH]n1,8,-31*,4,9,-2
O=C(/C=C/NNC(=O)c1ccccc1)c1ccc(Br)cc1,-14,5,3,-77*,-8
CCS(=O)(=O)C1=NN2C(=N)/C(=C\c3ccc(OC(=O)c4ccco4)c(OC)c3)C(=O)N=C2S1,1,-33*,4,8,5
O=C1CN(C(=O)COc2ccc(Br)cc2F)c2ccccc2N1,-2,-34*,0,-6,-3
O=C1C=CC2(O[C@H](c3ccccc3)[C@@H](c3ccccc3)O2)[C@H](Sc2ccccc2O)C1,-15,/,/,-118*,/
COc1ccc(CN2C(=O)C(CC(C)C)Nc3ncnc(N4CCN(c5ccccn5)CC4)c32)cc1 (centres undefined),-31,-4,7,-29,-8
O=S(=O)(c1ccccc1)c1nc(-c2ccc(Cl)cc2Cl)oc1N1CCCCCC1,61*,2,0,/,6
CC(=O)Nc1cc2c(cc1[N+](=O)[O-])-c1ccccc1C2O (centres undefined),-12,/,/,-15,/
SMILES,DRD3 agonist,D1 antag,D1 ag,DRD3 antagonist,D1 potentiator
CCc1nc2c(OCc3ccc4c(c3)OCO4)cccn2c1N(C=O)Cc1ccc(OC)cc1,14,/,/,35,/
OC(CSc1ccccc1)CN1CCN(c2cccc(Cl)c2)CC1 (centres undefined),-11,/,/,-85*,/
C=CCn1c(=O)c2c(nc3n2CC(C)CN3c2cccc(OC)c2)n(C)c1=O (centres undefined),-10,15,3,-69*,/
COc1ccc(CNC(=O)c2cc(-c3ccc(OC)c(OC)c3)on2)cc1,4,-4,-4,-11,-4
CCc1nn2c(=O)cc(COC(=O)CNC(=O)COc3ccc(C)cc3)nc2s1,-17,-52*,1,/,-10
CCN(CC)c1ccc(C2=NNC(=O)CC2C)cc1[N+](=O)[O-] (centres undefined),-12,-44*,3,-9,-9
